Among all 360,000 compounds or so, about 3,100 (0.86%) were called active. Many of the other results were omitted from the sample, so actives are more common in it than they were. Unmarked numbers belong to inactive results.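 The calls were made as follows: active = inhibition or corrected inhibition above about 18%, plus a signal ratio from 0.5 to 1.5 (limit read from the data, passing the limit was not always enough); inactive = the rest.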

The text below walks through data of PubChem BioAssay AID602438 (Sanford-Burnham Center for Chemical Genomics, 2012).

The target of the test is Neuropilin-1 (Homo sapiens) (UniProt O14786). The experiment in a line: modulators of CendR peptide binding to NRP-1, primary screen, biochemical, fluorescence polarization, uHTS (AID 602438). The note with it: FAM-RPARPAR peptide binding to NRP-1, fluorescence polarization; at 25 µM; active compounds read high. On the technique in general: Polarisation of emitted light reports the rotation of a fluorescent probe.
Sequence of Neuropilin-1 (Homo sapiens) (O14786 whole entry, looked up): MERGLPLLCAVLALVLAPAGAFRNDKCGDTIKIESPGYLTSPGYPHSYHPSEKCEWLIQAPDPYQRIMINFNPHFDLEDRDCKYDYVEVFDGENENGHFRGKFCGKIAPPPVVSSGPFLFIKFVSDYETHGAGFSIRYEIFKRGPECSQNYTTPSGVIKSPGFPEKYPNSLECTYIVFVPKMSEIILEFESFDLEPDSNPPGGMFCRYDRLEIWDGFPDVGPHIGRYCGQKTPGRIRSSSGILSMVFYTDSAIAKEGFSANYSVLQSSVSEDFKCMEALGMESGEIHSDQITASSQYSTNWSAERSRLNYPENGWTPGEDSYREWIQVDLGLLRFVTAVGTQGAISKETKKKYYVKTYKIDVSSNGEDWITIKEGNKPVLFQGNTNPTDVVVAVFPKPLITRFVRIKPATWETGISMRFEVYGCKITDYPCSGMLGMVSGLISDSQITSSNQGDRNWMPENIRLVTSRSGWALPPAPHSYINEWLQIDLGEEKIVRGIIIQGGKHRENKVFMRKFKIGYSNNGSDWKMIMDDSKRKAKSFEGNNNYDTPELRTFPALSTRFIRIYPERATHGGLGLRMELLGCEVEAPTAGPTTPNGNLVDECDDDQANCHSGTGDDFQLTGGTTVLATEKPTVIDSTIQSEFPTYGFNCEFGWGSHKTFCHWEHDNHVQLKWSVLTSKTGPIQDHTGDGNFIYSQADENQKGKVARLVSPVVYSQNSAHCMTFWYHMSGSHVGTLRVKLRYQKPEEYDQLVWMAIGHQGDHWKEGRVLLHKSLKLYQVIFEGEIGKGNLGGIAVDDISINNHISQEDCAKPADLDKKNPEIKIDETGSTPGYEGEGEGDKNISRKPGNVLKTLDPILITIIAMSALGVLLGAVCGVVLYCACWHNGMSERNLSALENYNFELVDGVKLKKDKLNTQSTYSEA
On to `COCCCNC(=O)c1ccc2c(c1)ncn2-c1ccccc1OC`, for which the inhibition is -5.2%.
As to `Cn1nnnc1NCc1ccc(Cl)c(Cl)c1`, the inhibition is 12.8%.
As to `CCC(=O)c1cn(CCOc2ccccc2OC)c2ccccc12`, the inhibition was -7%.
With `CCN1C(=O)N[C@@H](c2ccccc2)[C@H](C(C)=O)[C@H]1C`, the inhibition was 7.8%.
Take `CC(NC(=O)COC(=O)Cn1cc(C(F)(F)F)ccc1=O)c1ccccc1` (stereo not given): the inhibition was -13.9%.
Turning to `CC1(C(=O)Nc2ccc3c(c2)OCCO3)CSCC(=O)N1CCOc1ccccc1` (stereo not given), the inhibition was -11.3%.
Then `COc1cc(OC)cc(C(=O)N[C@H](C(=O)NNC(=O)c2ccc(Br)cc2)C(C)C)c1`, with 22.8% (active); and `Cc1cc(/C=N/NC(=O)CC2(C)OCCO2)c(C)n1-c1ccc(Cl)c(Cl)c1`, with -7.8%.
Then `CCc1c(N=O)c(-c2ccccc2)n(O)[n+]1[O-]`, with 5.4%.
Turning to `Cc1cc(C(=O)NNC(=O)CCC2CCCCC2)c(C)o1`, the inhibition is 3.2%.
The same measure for `Cc1ccc2cccc([N+](=O)[O-])c2n1`: -4.4%; for `COC(=O)c1cc(NC(=O)CN2CCC(C(N)=O)(N3CCCCC3)CC2)cc(C(=O)OC)c1`: 20.2% (active).
Consider `CCCNC(=O)COc1coc(CN2CCN(Cc3ccccc3)CC2)cc1=O`, for which the inhibition is 22.7% (active).
Turning to `COc1ccc(CN(C)C(=O)Cc2c[nH]c3ccccc23)c(OC)c1OC`, the inhibition was -1.4%.
The same measure for `COc1ccc(S(=O)(=O)N2CCCC(C(=O)Nc3ccc(NC(=O)c4ccccn4)cc3)C2)cc1` (stereo not given): 0.1%.
In the case of `O=C(CCNC(=O)C1CCN(S(=O)(=O)c2ccccc2)CC1)NC1CC1`, the inhibition was -0.4%.
Then `O=S(=O)(c1ccc(Br)cc1)c1nc(-c2ccccc2)oc1N1CCOCC1`, with 0.9%; and `CCCc1ccc(OCc2ccc(C(=O)N/N=C/c3cccc([N+](=O)[O-])c3)o2)c(OC)c1`, with -4.8%; and `CC(C)OC(=O)c1cc(NC(=O)C2C3CCC(O3)C2C(=O)O)cc(C(=O)OC(C)C)c1` (stereo not given), with -0.2%.
The same measure for `CC(=O)Cn1ncc(N2CCOCC2)c(Br)c1=O`: -5.8%.
Then `Cc1ccc2c(c1)C1CN(C)CCC1N2C(=O)c1ccccc1NS(=O)(=O)c1ccc(F)cc1C` (stereo not given), with 37.9% (active).
Turning to `O=C(NCc1ccc2c(c1)OCO2)C1CCCN(S(=O)(=O)c2cccs2)C1` (stereo not given), the inhibition is -10.1%.
The same measure for `CCOC(=O)CSc1nncc2ccc(OC)c(OC)c12`: -16.1%; for `CC(C)(C)c1cc(=O)n2c(nc3ccccc32)[nH]1`: 3.4%; for `CCCOc1ccc(/C(O)=C2/C(=O)C(=O)N(CCN(C)C)C2c2ccc(OC)c(OC)c2)cc1` (stereo not given): 1.7%.

Usually inhibition stands for the change of the read-out against control, counted positive when it falls.
